Records with an inconclusive call do not appear. Where a call stands in place of a potency, no number is given. Active and inactive are the calls of the source. Unless noted, the call rests on the fitted dose curve; in most records, active means well fitted curve in the direction sought with a large enough effect in the repeat runs; inconclusive means weak or mixed curves; inactive means no such curve, though single readings can be large; an effect the other way counts as inactive or inconclusive.
Legend:
[1] = qHTS assay to test for compound auto fluorescence at 535 nm (green) in HEK293 cells (AID 720680)
[2] = qHTS assay to test for compound auto fluorescence at 460 nm (blue) in HEK293 cell free culture (AID 720681)
In short: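 Compounds were added to cell-free DMEM with 10% FBS and fluorescence read directly. The blue channel used 405 nm excitation and 460 nm emission, with triamterene as the reference fluorophore.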

[3] = qHTS assay to test for compound auto fluorescence at 535 nm (green) in HEK293 cell free culture (AID 720682)
In short: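 No cells present: wells hold DMEM supplemented with 10% FBS, into which compound or vehicle is pinned. Green emission is then recorded (485 nm excitation, 535 nm emission) and scaled to fluorescein.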

[4] = qHTS assay to test for compound auto fluorescence at 590 nm (red) in HEK293 cell free culture (AID 720683)
In short: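 Cell-free wells of DMEM with 10% FBS received compound, and intrinsic fluorescence was read at excitation/emission 540/590 nm. Values expressed as equivalence to Rose Bengal sodium.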

[5] = qHTS assay to test for compound auto fluorescence at 590 nm (red) in HepG2 cell free culture (AID 720684)
In short: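 Auto fluorescence equivalency versus Rose Bengal sodium, red channel Ex/Em 540/590 nm; compounds in cell-free MEM/10% FBS; DMSO vehicle control.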

[6] = qHTS assay to test for compound auto fluorescence at 460 nm (blue) in HepG2 cell free culture (AID 720685)
In short: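 Cell-free plates of MEM plus 10% FBS received 23 nL compound or DMSO vehicle; blue-channel (405/460 nm) intensity scored against triamterene as reference fluorophore.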

[7] = qHTS assay to test for compound auto fluorescence at 535 nm (green) in HepG2 cell free culture (AID 720686)
[8] = qHTS assay to test for compound auto fluorescence at 460 nm (blue) in HepG2 cells (AID 720687)
In short: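 HepG2 cells in MEM with 10% FBS, attached overnight at 37 C, were exposed to compound or DMSO for 1 hr at 37 C, 5% CO2. Blue fluorescence was read at 405/460 nm, with triamterene as reference fluorophore.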

[9] = target: Glucocorticoid receptor (Homo sapiens) (UniProt P04150); assay: qHTS assay to identify small molecule agonists of the glucocorticoid receptor (GR) signaling pathway (AID 720691; active means well fitted activation curve with a large enough effect in the signal ratio in the repeat runs, not every such curve was filed as active; the % refers to the signal ratio); conditions: GR-bla HeLa, beta-lactamase reporter ratio, 18 h; activation: at 62.4 µM (top of the series)
In short: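 Cells: GR-bla HeLa, endogenous GR with stably integrated GRE-beta-lactamase reporter. Treatment 18 h, 37 C, compounds delivered in DMSO. Detection via LiveBLAzer B/G FRET substrate, 2 h RT, fluorescence intensity.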

[10] = target: Glucocorticoid receptor (Homo sapiens) (UniProt P04150); assay: qHTS assay to identify small molecule antagonists of the glucocorticoid receptor (GR) signaling pathway (AID 720692; active means well fitted inhibition curve with a large enough effect in the signal ratio in the repeat runs, not every such curve was filed as active; the % refers to the signal ratio)
In short: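 Quantitative HTS in antagonist format: HeLa cells expressing endogenous GR and a stably integrated GRE-bla reporter, stimulated with 5 nM dexamethasone (final) alongside test compounds for 18 h.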

[11] = qHTS assay for identifying genotoxic compounds that show differential cytotoxicity against isogenic chicken DT40 cell lines with known DNA damage response pathways - wild type cell line (AID 743012); further: nearly all actives have a fitted effect of over 60% in size; further: potency means the concentration at half of the fitted maximal effect
In short: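 Luminescent ATP viability signal (CellTiter-Glo, 30 min RT) recorded after wild type DT40 cells were incubated with compounds for 40 h at 37 C/5% CO2.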

[12] = qHTS assay for identifying genotoxic compounds that show differential cytotoxicity against isogenic chicken DT40 cell lines with known DNA damage response pathways - Rev3 mutant cell line (AID 743014); further: nearly all actives have a fitted effect of over 55% in size; further: potency means the concentration at half of the fitted maximal effect
[13] = qHTS assay for identifying genotoxic compounds that show differential cytotoxicity against isogenic chicken DT40 cell lines with known DNA damage response pathways - Rad54/Ku70 mutant cell line (AID 743015); further: nearly all actives have a fitted effect of over 60% in size; further: potency means the concentration at half of the fitted maximal effect
[14] = qHTS assay to identify small molecule antagonists of the androgen receptor (AR) signaling pathway - cell viability counter screen (AID 743033; further: nearly all actives have a fitted effect of over 45% in size)
[15] = qHTS assay to identify small molecule antagonists of the androgen receptor (AR) signaling pathway using the MDA cell line - cell viability counter screen (AID 743041; further: nearly all actives have a fitted effect of over 45% in size)
In short: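 Compound exposure lasted 16 h at 37C in MDA-kb2 AR-luc cells stimulated with R1881. Protease-based CellTiter-Fluor reagent was applied for the final 30 min and fluorescence measured.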

[16] = qHTS assay to identify small molecule antagonists of the glucocorticoid receptor (GR) signaling pathway - cell viability counter screen (AID 720693); further: nearly all actives have a fitted effect of over 55% in size
[17] = target: Androgen receptor (Homo sapiens) (UniProt P10275); assay: qHTS assay to identify small molecule antagonists of the androgen receptor (AR) signaling pathway (AID 743035; active means well fitted inhibition curve with a large enough effect in the signal ratio in the repeat runs, not every such curve was filed as active; the % refers to the signal ratio)
In short: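 Quantitative HTS of the Tox21 10K library used HEK293 AR-UAS-bla cells stimulated with R1881 alongside compound for 16 h at 37C, followed by beta-lactamase FRET detection (LiveBLAzer B/G, 2 h, RT).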

[18] = target: Androgen receptor (Homo sapiens) (UniProt P10275); assay: qHTS assay to identify small molecule agonists of the androgen receptor (AR) signaling pathway (AID 743036; active means well fitted activation curve with a large enough effect in the signal ratio in the repeat runs, with a control signal flat, not every such curve was filed as active; the % refers to the signal ratio)
In short: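 Quantitative HTS of the Tox21 10K library in HEK293 cells bearing a stably integrated UAS-controlled beta-lactamase reporter. Compound exposure lasted 16 h at 37C. Reporter activity was detected by FRET substrate fluorescence after 2 h at room temperature.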

[19] = target: Androgen receptor (Homo sapiens) (UniProt P10275); assay: qHTS assay to identify small molecule agonists of the androgen receptor (AR) signaling pathway using the MDA cell line (AID 743040; further: nearly all actives have a fitted effect of over 20% in size)
In short: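 Testing was done with the MDA-kb2 AR-luc line, a human breast carcinoma stably transfected with MMTV-luciferase containing AR and GR response elements. Cells were exposed 16 h at 37C before ONE-Glo luminescence detection.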

[20] = target: Androgen receptor (Homo sapiens) (UniProt P10275); assay: qHTS assay to identify small molecule antagonists of the androgen receptor (AR) signaling pathway using the MDA cell line (AID 743042; further: nearly all actives have a fitted effect of over 55% in size)
In short: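 MDA-kb2 breast carcinoma cells carrying MMTV-luciferase (AR/GR responsive) were co-treated with compounds and the agonist R1881 for 16 h at 37C. Inhibition read as ONE-Glo luminescence; CellTiter-Fluor fluorescence measured in parallel for cytotoxicity.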

Chain of Glucocorticoid receptor (Homo sapiens) (P04150 whole entry, looked up): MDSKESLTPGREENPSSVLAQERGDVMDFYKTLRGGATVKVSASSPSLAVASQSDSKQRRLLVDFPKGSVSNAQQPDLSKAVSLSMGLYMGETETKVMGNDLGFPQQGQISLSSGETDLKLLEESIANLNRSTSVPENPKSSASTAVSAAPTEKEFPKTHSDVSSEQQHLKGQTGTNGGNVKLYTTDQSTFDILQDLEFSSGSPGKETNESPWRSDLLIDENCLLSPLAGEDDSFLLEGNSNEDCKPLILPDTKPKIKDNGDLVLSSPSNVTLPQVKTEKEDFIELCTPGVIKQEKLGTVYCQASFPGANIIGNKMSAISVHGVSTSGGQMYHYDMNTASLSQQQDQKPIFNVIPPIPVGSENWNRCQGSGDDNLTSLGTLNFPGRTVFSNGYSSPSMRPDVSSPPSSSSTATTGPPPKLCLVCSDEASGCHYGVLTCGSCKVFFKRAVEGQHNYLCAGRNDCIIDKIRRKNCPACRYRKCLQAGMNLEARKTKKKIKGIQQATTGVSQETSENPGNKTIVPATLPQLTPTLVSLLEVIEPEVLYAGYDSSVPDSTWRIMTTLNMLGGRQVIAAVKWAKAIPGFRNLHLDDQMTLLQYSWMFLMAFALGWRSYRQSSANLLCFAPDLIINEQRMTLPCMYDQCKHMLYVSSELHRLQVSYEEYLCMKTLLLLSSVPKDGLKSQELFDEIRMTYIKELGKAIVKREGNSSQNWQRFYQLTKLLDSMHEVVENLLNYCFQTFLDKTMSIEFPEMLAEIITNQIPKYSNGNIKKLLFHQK
Chain of Androgen receptor (Homo sapiens) (P10275 whole entry, looked up): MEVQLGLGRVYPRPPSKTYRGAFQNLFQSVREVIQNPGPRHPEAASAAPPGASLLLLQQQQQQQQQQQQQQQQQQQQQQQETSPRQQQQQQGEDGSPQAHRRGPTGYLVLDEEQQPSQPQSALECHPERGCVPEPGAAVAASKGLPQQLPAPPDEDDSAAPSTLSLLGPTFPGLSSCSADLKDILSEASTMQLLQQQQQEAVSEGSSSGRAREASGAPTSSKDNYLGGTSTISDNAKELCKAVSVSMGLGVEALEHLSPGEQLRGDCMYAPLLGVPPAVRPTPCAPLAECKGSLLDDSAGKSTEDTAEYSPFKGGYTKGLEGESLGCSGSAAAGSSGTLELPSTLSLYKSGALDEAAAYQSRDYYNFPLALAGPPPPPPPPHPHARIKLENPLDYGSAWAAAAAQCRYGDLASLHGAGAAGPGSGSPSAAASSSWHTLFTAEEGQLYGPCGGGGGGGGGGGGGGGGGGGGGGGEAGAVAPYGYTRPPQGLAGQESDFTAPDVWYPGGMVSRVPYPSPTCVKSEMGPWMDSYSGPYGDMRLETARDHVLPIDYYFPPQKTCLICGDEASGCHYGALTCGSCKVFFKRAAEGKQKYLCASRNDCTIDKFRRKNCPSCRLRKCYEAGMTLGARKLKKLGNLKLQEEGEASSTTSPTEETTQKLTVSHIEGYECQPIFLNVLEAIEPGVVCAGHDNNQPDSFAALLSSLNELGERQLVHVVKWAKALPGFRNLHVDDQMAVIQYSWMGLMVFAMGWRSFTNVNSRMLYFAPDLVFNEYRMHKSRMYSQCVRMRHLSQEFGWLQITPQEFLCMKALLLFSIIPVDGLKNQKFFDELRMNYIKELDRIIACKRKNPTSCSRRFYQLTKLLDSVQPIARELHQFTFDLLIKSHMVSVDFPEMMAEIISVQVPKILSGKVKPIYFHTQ

Compound	Potency [1]	Potency [2]	Potency [3]	Potency [4]	Potency [5]	outcome [6]	Potency [7]	outcome [8]	Potency [9]	Potency [10]	Potency [11]	Potency [12]	Potency [13]	Potency [14]	Potency [15]	Potency [16]	Potency [17]	Potency [18]	Potency [19]	Potency [20]
NC(=O)C[C@@H](N)C(=O)O	inactive	inactive	inactive	inactive	inactive	inactive	inactive	inactive	inactive	inactive	inactive	inactive	inactive	inactive	inactive					
CCOC(=O)[C@H](CS)NCCN[C@@H](CS)C(=O)OCC	inactive	inactive	inactive	inactive	inactive	inactive	inactive	inactive	inactive	inactive		inactive		inactive	inactive	inactive				
C=C[C@]1(C)C[C@@H](OC(=O)CO)[C@]2(C)[C@H](C)CC[C@]3(CCC(=O)[C@H]32)[C@@H](C)[C@@H]1O	inactive	inactive	inactive	inactive	inactive	inactive	inactive	inactive	inactive	inactive					inactive	inactive				
COCC(=O)Nc1cc(Sc2ccccc2)ccc1N=C(NC(=O)OC)NC(=O)OC	inactive	inactive	inactive	inactive	inactive	inactive	inactive	inactive	inactive	inactive				inactive	inactive	inactive				
Nc1ccn(C[C@@H](CO)OCP(=O)(O)O)c(=O)n1	inactive	inactive	inactive	inactive	inactive	inactive	inactive	inactive	inactive		inactive	inactive	inactive	inactive	inactive	inactive	inactive	inactive	inactive	inactive
CC(C)(CO)[C@@H](O)C(=O)NCCCC(=O)O	inactive	inactive	inactive	inactive	inactive	inactive	inactive	inactive	inactive	inactive			inactive	inactive	inactive	inactive	inactive	inactive	inactive	inactive
O=P(O)(O)OC(CO)CO	inactive	inactive	inactive	inactive	inactive	inactive	inactive	inactive	inactive		inactive	inactive	inactive	inactive	inactive	inactive				
CCN(CC)CCOC(=O)c1ccc(N)cc1Cl	inactive	inactive	inactive	inactive	inactive	inactive	inactive	inactive	inactive		inactive	inactive	inactive	inactive	inactive	inactive				
Cc1ccc(/C(=C\CN2CCCC2)c2cccc(/C=C/C(=O)O)n2)cc1	inactive	inactive	inactive	inactive	inactive	inactive	inactive	inactive	inactive		inactive	inactive	inactive	inactive	inactive	inactive				
CCC(=O)NS(=O)(=O)c1ccc(-c2c(-c3ccccc3)noc2C)cc1	inactive	inactive	inactive	inactive	inactive	inactive	inactive	inactive	inactive		inactive	inactive	inactive	inactive	inactive	inactive				
CO/N=C(\C(=O)N[C@@H]1C(=O)N2C(C(=O)O)=C(CSc3nnnn3C)CS[C@H]12)c1csc(N)n1	inactive	inactive	inactive	inactive	inactive	inactive	inactive	inactive	inactive		inactive	inactive	inactive	inactive	inactive	inactive				
c1ccc2c(c1)Sc1ccccc1N2CCN1CCCC1	inactive	inactive	inactive	inactive	inactive	inactive	inactive	inactive	inactive		10.6 µM (active)	8.41 µM (active)	16.8 µM (active)	inactive	inactive	inactive				
CCC(C)(C)OC(=O)N[C@@H](Cc1c[nH]c2ccccc12)C(=O)N[C@@H](CCSC)C(=O)N[C@@H](CC(=O)O)C(=O)N[C@@H](Cc1ccccc1)C(N)=O	inactive	inactive	inactive	inactive	inactive	inactive	inactive	inactive	inactive		inactive	inactive	inactive	inactive	inactive	inactive				
CCOC(=O)Cc1cccc(-c2cc(CCCCCCc3ccc(O[C@H]4O[C@H](COC(C)=O)[C@@H](OC(C)=O)[C@H](OC(C)=O)[C@@H]4OC(C)=O)c(-c4cccc(CC(=O)OCC)c4)c3)ccc2O[C@H]2O[C@H](COC(C)=O)[C@@H](OC(C)=O)[C@H](OC(C)=O)[C@@H]2OC(C)=O)c1	inactive	inactive	inactive	inactive	inactive	inactive	inactive	inactive	inactive		inactive	inactive	inactive	inactive	inactive	inactive				
